Screens as filed in PubChem BioAssay.
Most compounds without a hit are left out; they make up all but 21% or so of the library.
VP16 counter – inhibits Gal4-VP16 luciferase reporter, ROR gamma counter-screen; Potency, µM (doses to about 53.6 µM), without a hit: at the top dose activity, negative = inhibition, actives largely listed as inhibitors; Drosophila S2 Gal4-VP16 UAS-luciferase, luminescence, 20 h; 310,000 tested, 3.5% active; AID 2546;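 note: Gal4-VP16 expression switched on by copper sulfate through the metallothionein promoter; potency is the fitted concentration of half-maximal effect; nearly all actives have a fitted effect of over 50% in size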
IL1B secr inh – inhibitors of inflammasome signaling (IL-1 beta secretion) | THP-1 LPS/ATP IL-1B secretion, AlphaLISA, 16 h; active compounds read low | activity change, % at 57.5 µM | 360,000 tested, 4.7% active | AID 743279; in the data active = activity change below about -50%; inconclusive = mostly about -30% to -49%
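Secreted IL-1B measured by AlphaLISA bead assay after 16 h compound exposure of THP-1 cells; compounds (final up to 57.5 uM) added 1 h before LPS (250 ng/mL) and ATP (1.25 mM) stimulation; lower signal means less secretion.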
TDP1 cell noCPT – qHTS for Inhibitors of human tyrosyl-DNA phosphodiesterase 1 (TDP1): qHTS in cells in absence of CPT | DT40 Tdp1-/- hTDP1 cells, no CPT, ATP luminescence, 48 h | Potency, µM (highest dose often 46.2 µM), without a hit: at the highest dose activity change, negative = growth inhibition, hits mostly inhibitors | 420,000 tested, 15% active | AID 686978, 2013; note: potency is the fitted concentration of half-maximal effect; nearly all actives have a fitted effect of over 55% in size
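No-CPT arm: Tdp1-/-;hTDP1 DT40 cells (400/well) plus compounds, incubated ≥48 hr at 37 °C. Readout CellTiter-Glo luminescence.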
DT40 TDP1 CPT – growth inhibition of DT40 Tdp1-/-;hTDP1 cells with camptothecin (screen for TDP1 inhibitors) | AID 686979 | 420,000 tested, 12% active | Potency, µM (doses to about 46.2 µM), for the others: top-dose activity change, negative = growth inhibition, usual class: inhibitors | chicken DT40 Tdp1-/-;hTDP1 cells + 20 nM CPT, ATP luminescence, 48 h; note: potency is the fitted concentration of half-maximal effect; nearly all actives have a fitted effect of over 55% in size
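Cell growth measured by CellTiter-Glo luminescence after a minimum 48 h, 37 C compound exposure with 20 nM CPT in Tdp1-knockout DT40 cells stably expressing hTDP1, seeded 400/well; qHTS titration format.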
RORgamma inh – ROR gamma (mouse) transcription inhibition. Drosophila S2 Gal4-RORgamma UAS-luciferase reporter, 20 h. 310,000 tested, 5.4% active. Potency, µM (doses to about 53.6 µM), without a hit: at the highest dose activity change, negative = inhibition, usual class: inhibitors; note: potency is the fitted concentration of half-maximal effect; nearly all actives have a fitted effect of over 60% in size
Target sequence (P51450 whole entry, looked up, the tested form may be a part): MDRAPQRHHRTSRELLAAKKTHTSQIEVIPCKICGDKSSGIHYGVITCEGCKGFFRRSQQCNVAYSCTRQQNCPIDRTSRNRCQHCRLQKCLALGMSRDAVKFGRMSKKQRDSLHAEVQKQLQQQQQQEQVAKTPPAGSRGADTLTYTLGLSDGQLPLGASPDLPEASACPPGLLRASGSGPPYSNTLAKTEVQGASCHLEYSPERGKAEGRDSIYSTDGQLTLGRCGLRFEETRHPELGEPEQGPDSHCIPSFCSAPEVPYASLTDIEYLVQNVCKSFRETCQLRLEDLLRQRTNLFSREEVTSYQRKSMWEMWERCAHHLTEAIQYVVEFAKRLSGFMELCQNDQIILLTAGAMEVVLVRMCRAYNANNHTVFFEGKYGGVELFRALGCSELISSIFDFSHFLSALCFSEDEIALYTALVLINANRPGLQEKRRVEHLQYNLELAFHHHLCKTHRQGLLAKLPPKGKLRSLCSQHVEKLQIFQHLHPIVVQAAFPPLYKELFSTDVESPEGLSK
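Drosophila S2 cells stably expressing Gal4-DBD/mouse RORγ fusion under metallothionein promoter plus UAS-luciferase; compound 1 h, then 700 uM CuSO4 induction for 20 h at ambient temperature; inhibition read as reduced luminescence.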
ELG1 DNA repair – blocks ELG1-dependent DNA repair in HEK293T cells; HEK293T ELG1-luciferase reporter, luminescence, 16 h; DNA damage induced by 5-fluorouridine; Potency, µM (series often up to 46.1 µM), for inactives: at the top dose activity change, negative = inhibition, usual class: inhibitors; 330,000 tested, 2.3% active; AID 504467; note: potency is the fitted concentration of half-maximal effect; nearly all actives have a fitted effect of over 55% in size
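Step one: seed 2,000 cells per well. Step two: pin-transfer compound or DMSO alongside 5-fluorouridine. Step three: incubate 16 hr, 37 °C, 5% CO2. Step four: add ONE-Glo, wait 30 min, read luminescence.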
Numbers without * were called inactive; ? = inconclusive; . = no result given; [ ] = remark or other dose. Unless noted, calls come from the whole dose curve; as a rule, active = well fitted curve in the direction sought with a large enough effect; inconclusive = small, poorly fitted or top-dose-only effect, or another doubt; inactive = no such curve, though single readings can be large; an effect the other way counts as inactive or inconclusive. % is set by controls: 0 for no effect and ±100 for the full control effect.

SMILES	VP16 counter	IL1B secr inh	TDP1 cell noCPT	DT40 TDP1 CPT	RORgamma inh	ELG1 DNA repair
Cc1ccc2c(c1)ncc[n+]2CC(=O)c1ccc(F)cc1	.	.	10µM*	10µM*	.	.
CCOC(=O)C(C)n1nc(C)c2sc3ccccc3c2c1=O (stereo not drawn)	1.9%	19.2	?	?	15.3%	19.0%
CC(C)Oc1ccc(CNC(=O)C2CCN(C(=O)N3CCOc4ccccc43)CC2)cc1	-2.1%	17.3	?	?	8.2%	?
CCOc1cc(C)c(C(C)C)cc1S(=O)(=O)N1CC(C)OC(C)C1 (stereo not drawn)	6.7%	15.4	?	?	20.3%	-10.7%
CCCCNCCOCCOc1ccc(C)cc1Br	-10.3%	-25.3	23.1µM*	16.4µM*	4.4%	-5.0%
CCN1CCN(Cc2nc3c(c(=O)n(C)c(=O)n3C)n2Cc2ccccc2Cl)CC1	-16.5%	.	.	.	-0.1%	2.2%
COc1cc(CNCCN(C)C)c(Br)cc1OC1CCCC1	2.5%	0.0	?	18.4µM*	-32.8%	9.2%
O=C(Sc1cccc2cccnc12)c1ccc(F)cc1	4.47µM*	.	.	.	1.12µM*	?
CCOc1ccc(OCc2ccc(C(=O)NC(C)C)o2)cc1	5.6%	8.8	?	?	?	?
NC(=O)C(CCc1nc2ccccc2[nH]1)NS(=O)(=O)c1ccccc1 (stereo not drawn)	.	-17.6	?	-11.3%	.	.
Cc1nn(-c2ccccc2)nc1C(=O)c1c(C)[nH]n(-c2ccccc2)c1=O	-1.8%	20.5	3.66µM*	5.17µM*	8.8%	?
O=c1cc(-c2ccccc2)[nH]c2cc(Cl)ccc12	-8.0%[96.6 µM]	42.8	0.731µM*	0.461µM*	1.8%[96.6 µM]	6.6%
O=C(c1nc2ccccc2[nH]1)c1ccccc1[N+](=O)[O-]	9.1%	22.2	-20.5%	3.4%	18.2%	?
CCOC(=O)C1CCN(C(=O)CN(c2ccc3c(c2)OCCO3)S(=O)(=O)c2ccccc2)CC1	.	-5.6	-29.6%	?	.	2.9%
Cc1ccc(C(CNS(=O)(=O)c2ccc(F)cc2C)N2CCN(C)CC2)cc1 (stereo not drawn)	.	-23.8	?	18.4µM*	.	?
COc1ccc(S(=O)(=O)NCc2cccnc2)c(Cl)c1Cl	.	9.3	12.9%	10.3%	.	.
O=C(C1CCCN(S(=O)(=O)c2cccc3nonc23)C1)N1CCN(c2cccc(C(F)(F)F)c2)CC1 (stereo not drawn)	.	.	11.6µM*	14.6µM*	.	.
Cc1nc(SCC(=O)Nc2cc(C(N)=O)cc(C(N)=O)c2)c2c(C)c(C)sc2n1	-0.3%	4.7	8.3%	5.0%	-43.3%	?
Nc1nc(CN2CCOCC2)cs1	-5.4%	9.5	29.1µM*	?	-4.2%	-0.7%
C[C@H]1COc2cc(N3CC[C@H](O)C3)ccc2S(=O)(=O)N1	.	22.1	-22.8%	0.4%	.	.
O=C(Nc1cccc(F)c1)N1CCC2(CC1)CCN(C(=O)c1csnn1)CC2	23.4%	.	-24.0%	6.9%	11.2%	.
CC(C)(C)NNC(=S)Nc1cccc(C(F)(F)F)c1	3.16µM*	?	1.16µM*	3.26µM*	1µM*	-25.5%
CCc1cc2c(COC(=O)c3cc(S(=O)(=O)N4CCOCC4)ccc3F)cc(=O)oc2cc1O	.	-77.3*	?	18.4µM*	.	?
S=C(NCC1CCCO1)Nc1ccccc1 (stereo not drawn)	-3.1%	-7.6	-5.6%	2.1%	11.2µM*	-6.0%
CC1(c2ccc(Cl)cc2Cl)NC(=O)N(CC(=O)NC2CCCCC2)C1=O (stereo not drawn)	.	-6.3	-21.7%	?	.	-15.7%
SMILES	VP16 counter	IL1B secr inh	TDP1 cell noCPT	DT40 TDP1 CPT	RORgamma inh	ELG1 DNA repair
COc1ccc(/C(C)=N/OCC(=O)N2CC3(C)CC2CC(C)(C)C3)cc1 (stereo not drawn)	-10.5%	-78.2*	?	?	22.9%	2.6%
CCOC(=O)NNc1ccc(N(CC)CC(C)O)nn1 (stereo not drawn)	.	.	-22.1%	-28.6%	.	.
CN1C[C@@H]2[C@@H]3C(=O)N(C)C(=O)[C@@H]3[C@](C)(C1=O)N2C(=O)c1ccc(Cl)c(Cl)c1	.	-11.7	-17.1%	-22.0%	.	.
COc1ccc(Cl)cc1NC(=O)COC(=O)C1CC(=O)N(Cc2ccccc2)C1 (stereo not drawn)	.	23.1	-29.8%	-21.2%	.	5.8%
COc1cc2c(cc1NC(=O)CN(C)Cc1cccc(OC)c1OC)oc1ccccc12	?	-13.8	13µM*	20.6µM*	?	?
Oc1ccc(/C=N/N(c2ccccc2)c2ccccc2)cc1O	3.8%	-22.8	?	10.3µM*	?	?
CCN1CCN(S(=O)(=O)c2ccc(Cl)c(C(=O)N(C)Cc3ccccc3)c2)CC1	.	-20.0	-24.9%	?	.	0.0%
CCOC(=O)c1c(NC(=O)COc2ccc(Br)cc2)sc(C(C)=O)c1C	.	.	9.2µM*	?	.	.
CSc1ccc(CN2CCC2(C)C(=O)Nc2cnc3ccccc3c2)cc1 (stereo not drawn)	.	-20.3	?	?	.	.
O=C(Cc1ccc(Cl)c(Cl)c1)Nc1ccccc1N1CCOCC1	3.2%	19.0	?	23.1µM*	32.5%	?
O=S(=O)(c1ccc(N2CCN(S(=O)(=O)c3ccc4c(c3)OCCO4)CC2)nc1)N1CCCC1	10.4%	-11.8	?	-1.0%	?	8.2µM*
CC(=O)Nc1ccc2c(c1)Cc1c(F)cccc1-2	.	9.2	-3.7%	-6.8%	.	.
O=C(CSc1nc2ccccc2c(=O)n1Cc1ccco1)N1CCCCCC1	?	?	?	20.6µM*	?	?
CC(=O)N1CCc2c(sc3c2c(=O)n(Cc2ccccc2)c(=O)n3Cc2ccc(Cl)cc2)C1	.	.	29.1µM*	?	.	.
Cc1cccc(OCc2nc(CC(=O)Nc3ccc(C)c(C)c3)cs2)c1	.	.	18.4µM*	?	.	.
CC(C)c1cnc2c(c1SCC(=O)Nc1cccc(F)c1)c(=O)n(C)c(=O)n2C	.	.	14.6µM*	?	.	.
CC(C)C[C@H]1CNC(=S)N1C[C@H]1CCCN1C[C@H](CC(C)C)N1C[C@H](Cc2ccc(O)cc2)N(CC2CCCCC2)C1=S	.	-61.9*	13µM*	10.3µM*	.	.
CC(Sc1nnc(CN2CCCC2)n1Cc1ccccc1)C(=O)Nc1ccc(F)cc1 (stereo not drawn)	-2.6%	-6.7	-9.0%	-29.3%	-17.8%	8.1%
Cc1ccccc1/C=N/n1c(COc2ccccc2)n[nH]c1=S	?	8.0	?	24.7%	4.47µM*	-18.8%
CCc1nn2c(=O)c(S(=O)(=O)Nc3ccc(Br)cc3F)c(C)nc2s1	.	.	-25.2%	-28.3%	.	.
